# Measurements as given in PubChem BioAssay (EPA / NIEHS).
# Results filed as inconclusive are left out. Activity calls are given as the source filed them. Rule for the calls, unless noted: active = hit-call score of the fitted dose curve at least 0.9, where 1 is the maximum; inconclusive = response in the unintended direction; inactive = score below 0.9.
# Experiments:
# [1] = biological target: mouse Estrogen Receptor alpha (Era), Esr1 (gene 13982) (UniProt P19785); experiment: NVS_NR_mERa: NovaScreen (NVS) Nuclear Receptor Binding Assay for mouse Estrogen Receptor alpha (Era) (AID 2283378);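 note: hit means loss of bound radioligand signal relative to DMSO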
# Summary of the method: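 Cell-free radioligand competitive displacement binding, read by filter-based scintillation counting 18 h after dosing. Primary screen run in duplicate at 25 uM, actives retested in concentration series; loss of signal versus DMSO.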
# [2] = CEETOX_H295R_11DCORT: CeeTox H295R High-throughput Steroidogenesis Assay for 11-Deoxycortisol (11DCORT) (AID 2283432; active = hit-call score of the fitted dose curve at least 0.9, where 1 is the maximum; inactive = score below 0.9); conditions: actives raise or lower the signal
# Summary of the method: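 H295R cells prestimulated 48 h with 10 uM forskolin, then exposed 48 h to chemical in 0.1% DMSO. 11-Deoxycortisol in medium quantified by HPLC-MS/MS after MTBE extraction; bidirectional fit versus DMSO. MTT viability read in same wells.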
# [3] = CEETOX_H295R_OHPREG: CeeTox H295R High-throughput Steroidogenesis Assay for OH-Pregnenolone (OHPREG) (AID 2283434; active = hit-call score of the fitted dose curve at least 0.9, where 1 is the maximum; inactive = score below 0.9); conditions: actives raise or lower the signal
# Summary of the method: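 H295R, 10 uM forskolin pre-stim 48 h; test chemical 48 h, 0.1% DMSO final. MTBE extraction, reverse-phase C18 HPLC-ESI+ MS/MS of medium. Gain/loss vs DMSO; viability by MTT in same wells.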
# [4] = CEETOX_H295R_OHPROG: CeeTox H295R High-throughput Steroidogenesis Assay for OH-Progesterone (OHPROG) (AID 2283435; active = hit-call score of the fitted dose curve at least 0.9, where 1 is the maximum; inactive = score below 0.9;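 for AC50: human adrenal H295R cells primed 48 h with 10 µM forskolin; 17alpha-hydroxyprogesterone secreted into medium measured by HPLC-MS/MS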); conditions: actives raise or lower the signal
# Summary of the method: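 Steps: seed H295R cells and adhere overnight; stimulate with 10 uM forskolin for 48 h; replace with chemical-containing medium (0.1% DMSO) for 48 h; extract medium with MTBE; quantify 17alpha-hydroxyprogesterone by reverse-phase C18 HPLC-MS/MS against a 7-point curve.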
# [5] = CEETOX_H295R_CORTIC: CeeTox H295R High-throughput Steroidogenesis Assay for Corticosterone (CORTIC) (AID 2283437; active = hit-call score of the fitted dose curve at least 0.9, where 1 is the maximum; inactive = score below 0.9;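 note: corticosterone secreted into medium quantified by mass spectrometry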); conditions: actives raise or lower the signal
# Summary of the method: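 48 h forskolin (10 uM) prestim, then 48 h chemical exposure, final DMSO 0.1%. Readout: corticosterone in medium by LC-MS/MS after MTBE extraction. Gain/loss fit vs DMSO; MTT viability in same wells.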
# [6] = CEETOX_H295R_CORTISOL: CeeTox H295R High-throughput Steroidogenesis Assay for Cortisol (AID 2283438; active = hit-call score of the fitted dose curve at least 0.9, where 1 is the maximum; inactive = score below 0.9); conditions: actives raise or lower the signal
# Summary of the method: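 Cortisol synthesis by H295R cells is measured 48 h after chemical dosing, following a 48 h stimulation with 10 uM forskolin. Hormone is extracted and quantified by HPLC-MS/MS, and activity is fitted bidirectionally against the DMSO control.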
# [7] = CEETOX_H295R_DOC: CeeTox H295R High-throughput Steroidogenesis Assay for DOC (AID 2283439; active = hit-call score of the fitted dose curve at least 0.9, where 1 is the maximum; inactive = score below 0.9); conditions: actives raise or lower the signal
# Summary of the method: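 Steps: seed H295R, adhere overnight; 10 uM forskolin 48 h; replace with chemical medium (0.1% DMSO) 48 h; collect medium, MTBE extraction, HPLC-MS/MS for DOC. Viability then checked by MTT; cytotoxic chemicals diluted until viability ≥70%.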
# [8] = CEETOX_H295R_ESTRADIOL: CeeTox H295R High-throughput Steroidogenesis Assay for Estradiol (AID 2283440; active = hit-call score of the fitted dose curve at least 0.9, where 1 is the maximum; inactive = score below 0.9;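 note: estradiol secreted into medium quantified by LC-MS/MS after dansyl derivatisation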); conditions: actives raise or lower the signal
# Summary of the method: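 H295R cells pre-stimulated 48 h with 10 uM forskolin, then exposed 48 h to chemical in 0.1% DMSO. Medium estradiol quantified by MTBE extraction, dansyl derivatisation and HPLC-MS/MS; bidirectional fit versus DMSO; MTT viability required >/=70%.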
# [9] = CEETOX_H295R_ESTRONE: CeeTox H295R High-throughput Steroidogenesis Assay for Estrone (AID 2283441; active = hit-call score of the fitted dose curve at least 0.9, where 1 is the maximum; inactive = score below 0.9); conditions: actives raise or lower the signal
# Summary of the method: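 Estrone secreted into medium quantified by LC-MS/MS after dansyl chloride derivatization, following 48 h chemical exposure (0.1% DMSO final) of forskolin-prestimulated (10 uM, 48 h) H295R cells; gain or loss fitted against DMSO; MTT viability in same wells.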
# [10] = biological target: Estrogen receptor beta (Homo sapiens) (UniProt Q92731); experiment: OT_ER_ERbERb_1440: Odyssey Thera (OT) 24-hour HEK293T Protein-Complementation Assay for Estrogen Receptor-beta/-beta Homodimer (AID 2283380);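 note: scored as signal increase over DMSO baseline for both agonists and antagonists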
# Summary of the method: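 HEK293T cells stably expressing ER beta LBD (aa 310-547) homodimer fragment-complementation reporter, dosed 24 h. Cells formaldehyde-fixed, Draq5-stained; gain in nuclear (agonist) or nuclear plus cytoplasmic (antagonist) fluorescence versus DMSO read by laser scanning cytometry.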
# [11] = biological target: Estrogen receptor (Homo sapiens) (UniProt P03372); experiment: OT_ERa_GFPERaERE_0480: Odyssey Thera (OT) 8-hour HeLa Transcription Induction Assay for Estrogen Receptor (AID 2283381; active = hit-call score of the fitted dose curve at least 0.9, where 1 is the maximum; inactive = score below 0.9)
# Summary of the method: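 Human cervical HeLa cells were treated for 8 hours, after which ERE-driven GFP induction was measured by fluorescence microscopy; increases over DMSO baseline defined activity.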
# [12] = biological target: Estrogen receptor (Homo sapiens) (UniProt P03372); experiment: OT_ERa_GFPERaERE_0120: Odyssey Thera (OT) 2-hour HeLa Transcription Induction Assay for Estrogen Receptor (AID 2283382)
# Summary of the method: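 Cells (human cervical HeLa) receive compound, incubate 2 hours, then are imaged for fluorescent reporter induction. Images are quantified by high content analysis, and activity is fitted as gain of signal against DMSO.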
# [13] = biological target: Peroxisome proliferator-activated receptor gamma (Homo sapiens) (UniProt P37231); experiment: OT_PPARg_PPARgSRC1_0480: Odyssey Thera (OT) 8-hour Protein-Complementation Assay for Peroxisome Proliferator-activated Receptor Gamma / SRC-1 Co-activator (AID 2283387)
# Summary of the method: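 HEK293T transiently transfected with PPARg and SRC-1 fused to Venus YFP fragments, compounds 8 h at 37C. Fixed, Draq5-stained cells imaged; nuclear/cytoplasmic 488 nm fluorescence ratio over at least 350 cells per image; gain fitted versus DMSO.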
# [14] = biological target: Peroxisome proliferator-activated receptor gamma (Homo sapiens) (UniProt P37231); experiment: OT_PPARg_PPARgSRC1_1440: Odyssey Thera (OT) 24-hour Protein-Complementation Assay for Peroxisome Proliferator-activated Receptor Gamma/ SRC-1 Co-activator (AID 2283388)
# Summary of the method: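 HEK293T transiently transfected with PPARg/SRC-1 split-Venus YFP fusions 48 h before dosing, then treated 24 h at 37C. Fixed cells imaged; nuclear/cytoplasmic 488 nm fluorescence ratio, gain of signal versus DMSO.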
# [15] = biological target: Retinoic acid receptor RXR-alpha (Homo sapiens) (UniProt P19793); experiment: OT_NURR1_NURR1RXRa_1440: Odyssey Thera (OT) 24-hour HEK293T Protein Complementation Assay for Nurr1/retinoid X receptor (RXR) (AID 2283386)
# Summary of the method: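 Steps: fragment-tagged Nurr1 and RXRα expressed in HEK293T; compounds added; after 24 h, complemented reporter quantified by fluorescence intensity; signal increase over DMSO fitted as the single endpoint.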
# [16] = biological target: Agonist Androgen Response Element (ARE), AR (gene 367) (UniProt P10275); experiment: OT_AR_ARELUC_AG_1440: Odyssey Thera (OT) 24-hour CHO-K1 Luciferase Assay for Agonist Androgen Response Element (ARE) (AID 2283379)
# Summary of the method: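 Gain-of-signal reporter endpoint: cells (CHO-K1, hamster) are treated 24 h, luciferin/ATP reagent added, and luminescence compared with DMSO baseline.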
# [17] = biological target: Bile acid receptor (Homo sapiens) (UniProt Q96RI1); experiment: OT_FXR_FXRSRC1_1440: Odyssey Thera (OT) 24-hour HEK293T Protein-Complementation Assay for Farnesoid X receptor/SRC-1 Co-activator (AID 2283384)
# Summary of the method: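 Measures ligand-driven FXR–SRC-1 co-activator recruitment in HEK293T via fragment complementation, fluorescence intensity at 24 h. DMSO served as negative control and baseline for gain-of-signal fitting.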
# [18] = CEETOX_H295R_ANDR: CeeTox H295R High-throughput Steroidogenesis Assay for Androstenedione (ANDR) (AID 2283436; active = hit-call score of the fitted dose curve at least 0.9, where 1 is the maximum; inactive = score below 0.9;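 note: human H295R adrenal cells exposed for 48 h with androstenedione measured in medium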); conditions: actives raise or lower the signal
# Summary of the method: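 48 h chemical exposure, H295R cells, DMEM/F12 + ITS+ and Nu-Serum. Medium androstenedione: MTBE extraction, C18 reverse-phase HPLC, ESI+ MS/MS. Fit bidirectional vs DMSO; MTT viability in same wells.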
# [19] = biological target: Bile acid receptor (Homo sapiens) (UniProt Q96RI1); experiment: OT_FXR_FXRSRC1_0480: Odyssey Thera (OT) 8-hour HEK293T Protein-Complementation Assay for Farnesoid X receptor/SRC-1 Co-activator (AID 2283383)
# Summary of the method: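 PCA, HEK293T, 8 h compound exposure; FXR–SRC-1 binding reconstitutes split reporter; fluorescence intensity; positive-direction fit vs DMSO.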
# Chain of Bile acid receptor (Homo sapiens) (Q96RI1 whole entry, looked up, the tested form may be a part): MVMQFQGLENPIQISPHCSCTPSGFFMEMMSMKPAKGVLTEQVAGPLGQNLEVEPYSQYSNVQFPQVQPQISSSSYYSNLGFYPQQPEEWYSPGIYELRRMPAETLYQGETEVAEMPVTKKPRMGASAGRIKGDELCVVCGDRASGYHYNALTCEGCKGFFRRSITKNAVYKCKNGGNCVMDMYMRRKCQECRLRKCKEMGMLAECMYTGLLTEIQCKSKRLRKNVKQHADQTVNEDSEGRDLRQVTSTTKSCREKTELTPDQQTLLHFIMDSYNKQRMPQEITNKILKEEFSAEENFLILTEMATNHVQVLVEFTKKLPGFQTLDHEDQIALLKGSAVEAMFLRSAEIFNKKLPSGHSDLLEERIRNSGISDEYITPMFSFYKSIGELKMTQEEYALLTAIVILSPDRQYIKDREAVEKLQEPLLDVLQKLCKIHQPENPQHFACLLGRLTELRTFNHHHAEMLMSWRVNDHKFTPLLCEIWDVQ
# Chain of Estrogen receptor beta (Homo sapiens) (Q92731 whole entry, looked up, the tested form may be a part): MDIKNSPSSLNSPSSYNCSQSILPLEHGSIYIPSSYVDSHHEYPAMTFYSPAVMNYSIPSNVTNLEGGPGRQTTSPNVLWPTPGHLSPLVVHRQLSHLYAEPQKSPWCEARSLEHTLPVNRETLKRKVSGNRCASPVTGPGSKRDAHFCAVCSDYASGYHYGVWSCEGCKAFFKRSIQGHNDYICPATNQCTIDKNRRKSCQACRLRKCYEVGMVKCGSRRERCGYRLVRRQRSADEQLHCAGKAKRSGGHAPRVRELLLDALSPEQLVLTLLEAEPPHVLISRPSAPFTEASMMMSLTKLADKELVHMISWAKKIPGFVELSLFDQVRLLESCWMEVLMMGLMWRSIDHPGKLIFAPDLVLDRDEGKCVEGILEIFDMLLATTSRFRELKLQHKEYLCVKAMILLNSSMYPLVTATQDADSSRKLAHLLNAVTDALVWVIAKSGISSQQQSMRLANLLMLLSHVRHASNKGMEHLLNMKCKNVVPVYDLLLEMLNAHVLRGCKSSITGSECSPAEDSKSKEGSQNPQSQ
# Chain of Peroxisome proliferator-activated receptor gamma (Homo sapiens) (P37231 whole entry, looked up, the tested form may be a part): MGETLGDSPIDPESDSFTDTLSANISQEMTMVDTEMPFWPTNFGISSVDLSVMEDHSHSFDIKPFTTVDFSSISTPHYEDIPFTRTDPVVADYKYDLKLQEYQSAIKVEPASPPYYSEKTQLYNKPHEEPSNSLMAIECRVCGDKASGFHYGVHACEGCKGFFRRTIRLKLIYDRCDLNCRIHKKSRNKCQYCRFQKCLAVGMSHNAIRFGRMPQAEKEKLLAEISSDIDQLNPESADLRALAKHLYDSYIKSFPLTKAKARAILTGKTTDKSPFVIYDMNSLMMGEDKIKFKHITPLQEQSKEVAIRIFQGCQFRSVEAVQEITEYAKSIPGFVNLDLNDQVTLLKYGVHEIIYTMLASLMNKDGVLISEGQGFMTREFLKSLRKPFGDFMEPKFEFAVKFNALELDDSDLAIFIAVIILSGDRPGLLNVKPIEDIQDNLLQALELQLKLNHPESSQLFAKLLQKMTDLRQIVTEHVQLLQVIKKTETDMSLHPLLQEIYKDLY
# Chain of mouse Estrogen Receptor alpha (Era), Esr1 (gene 13982) (P19785 whole entry, looked up): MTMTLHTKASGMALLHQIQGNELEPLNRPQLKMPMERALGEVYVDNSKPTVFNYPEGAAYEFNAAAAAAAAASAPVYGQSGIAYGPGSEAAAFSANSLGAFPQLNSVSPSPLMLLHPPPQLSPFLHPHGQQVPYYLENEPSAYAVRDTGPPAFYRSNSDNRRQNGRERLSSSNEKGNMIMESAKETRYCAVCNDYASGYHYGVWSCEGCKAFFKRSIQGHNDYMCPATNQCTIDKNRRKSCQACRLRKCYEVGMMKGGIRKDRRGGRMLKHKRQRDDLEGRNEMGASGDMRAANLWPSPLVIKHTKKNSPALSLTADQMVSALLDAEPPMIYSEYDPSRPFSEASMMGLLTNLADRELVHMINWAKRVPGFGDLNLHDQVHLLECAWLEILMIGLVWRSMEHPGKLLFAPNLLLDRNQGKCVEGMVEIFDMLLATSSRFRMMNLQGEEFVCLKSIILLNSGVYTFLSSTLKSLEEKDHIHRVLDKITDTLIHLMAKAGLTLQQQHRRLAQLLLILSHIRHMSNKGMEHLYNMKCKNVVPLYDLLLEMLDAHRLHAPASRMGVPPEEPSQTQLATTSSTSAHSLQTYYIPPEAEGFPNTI
# Chain of Estrogen receptor (Homo sapiens) (P03372 whole entry, looked up): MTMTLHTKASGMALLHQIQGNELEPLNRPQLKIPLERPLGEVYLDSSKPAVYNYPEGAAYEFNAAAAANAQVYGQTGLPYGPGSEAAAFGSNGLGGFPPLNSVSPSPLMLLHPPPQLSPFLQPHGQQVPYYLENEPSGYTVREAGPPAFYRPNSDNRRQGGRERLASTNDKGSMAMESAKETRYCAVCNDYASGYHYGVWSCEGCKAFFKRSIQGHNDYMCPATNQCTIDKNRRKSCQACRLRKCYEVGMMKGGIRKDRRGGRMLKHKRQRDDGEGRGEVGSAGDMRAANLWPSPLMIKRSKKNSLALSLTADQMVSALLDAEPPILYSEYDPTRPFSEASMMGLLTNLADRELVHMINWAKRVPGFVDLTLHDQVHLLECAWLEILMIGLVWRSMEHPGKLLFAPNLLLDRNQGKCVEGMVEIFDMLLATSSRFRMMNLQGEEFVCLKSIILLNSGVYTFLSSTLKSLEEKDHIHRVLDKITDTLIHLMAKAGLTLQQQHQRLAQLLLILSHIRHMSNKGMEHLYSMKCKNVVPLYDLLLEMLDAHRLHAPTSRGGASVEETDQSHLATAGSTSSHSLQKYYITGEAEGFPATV
# Chain of Retinoic acid receptor RXR-alpha (Homo sapiens) (P19793 whole entry, looked up, the tested form may be a part): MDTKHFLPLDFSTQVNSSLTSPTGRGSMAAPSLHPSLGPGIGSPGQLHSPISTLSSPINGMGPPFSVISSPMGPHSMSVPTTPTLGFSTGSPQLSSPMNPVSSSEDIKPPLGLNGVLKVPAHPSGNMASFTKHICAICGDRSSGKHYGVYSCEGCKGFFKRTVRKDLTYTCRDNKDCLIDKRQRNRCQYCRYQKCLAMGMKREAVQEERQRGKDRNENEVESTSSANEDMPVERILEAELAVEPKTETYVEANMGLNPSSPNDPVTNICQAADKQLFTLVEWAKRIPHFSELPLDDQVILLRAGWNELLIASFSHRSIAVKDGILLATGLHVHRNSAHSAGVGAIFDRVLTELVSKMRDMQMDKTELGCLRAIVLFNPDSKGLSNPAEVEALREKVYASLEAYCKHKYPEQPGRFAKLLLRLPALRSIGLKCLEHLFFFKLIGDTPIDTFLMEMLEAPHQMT
# Chain of Agonist Androgen Response Element (ARE), AR (gene 367) (P10275 whole entry, looked up): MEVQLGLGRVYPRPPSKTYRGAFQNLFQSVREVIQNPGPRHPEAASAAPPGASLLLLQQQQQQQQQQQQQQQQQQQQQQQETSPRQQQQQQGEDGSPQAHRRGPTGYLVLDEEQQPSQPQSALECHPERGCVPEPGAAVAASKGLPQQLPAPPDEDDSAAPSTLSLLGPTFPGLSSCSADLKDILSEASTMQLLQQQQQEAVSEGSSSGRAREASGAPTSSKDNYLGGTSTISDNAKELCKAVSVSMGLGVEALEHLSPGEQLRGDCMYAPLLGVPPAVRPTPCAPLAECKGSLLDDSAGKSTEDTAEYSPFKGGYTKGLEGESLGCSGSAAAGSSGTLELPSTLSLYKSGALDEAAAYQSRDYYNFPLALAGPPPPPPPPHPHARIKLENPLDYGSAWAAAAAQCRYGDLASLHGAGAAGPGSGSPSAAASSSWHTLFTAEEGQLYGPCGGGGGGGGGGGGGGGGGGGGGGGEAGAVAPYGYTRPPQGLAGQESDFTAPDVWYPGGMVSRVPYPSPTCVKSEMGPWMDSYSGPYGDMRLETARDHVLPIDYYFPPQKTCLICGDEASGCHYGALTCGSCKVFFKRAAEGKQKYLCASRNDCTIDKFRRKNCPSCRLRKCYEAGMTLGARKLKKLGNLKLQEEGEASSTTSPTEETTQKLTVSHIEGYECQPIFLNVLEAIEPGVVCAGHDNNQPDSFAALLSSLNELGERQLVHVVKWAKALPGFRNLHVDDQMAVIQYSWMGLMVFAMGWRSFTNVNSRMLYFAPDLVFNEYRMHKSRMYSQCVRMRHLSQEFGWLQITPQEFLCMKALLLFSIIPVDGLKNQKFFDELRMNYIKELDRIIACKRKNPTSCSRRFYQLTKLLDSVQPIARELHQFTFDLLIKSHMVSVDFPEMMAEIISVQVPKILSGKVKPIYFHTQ
smiles,measurement,setting,value
S=C(NC1CCCCC1)NC1CCCCC1,outcome,[1],inactive
same,outcome,[2],inactive
same,outcome,[3],inactive
same,outcome,[4],inactive
same,outcome,[5],inactive
same,outcome,[6],inactive
same,outcome,[7],inactive
same,outcome,[8],inactive
same,outcome,[9],inactive
CC1=NN(c2cc(S(=O)(=O)O)ccc2Cl)C(=O)C1N=Nc1ccccc1 (stereo not given),outcome,[10],inactive
same,outcome,[11],inactive
same,outcome,[12],inactive
same,outcome,[13],inactive
same,outcome,[14],inactive
CCCCC(CC)CCC(CC(C)C)OS(=O)(=O)O (stereo not given),outcome,[10],inactive
same,outcome,[11],inactive
same,outcome,[12],inactive
same,outcome,[15],inactive
same,outcome,[13],inactive
same,outcome,[14],inactive
C=C1C2CCC(C2)C1(C)C (stereo not given),outcome,[10],inactive
same,outcome,[11],inactive
same,outcome,[12],inactive
same,outcome,[13],inactive
same,outcome,[14],inactive
Cc1ccc(C(C)c2ccc(C)c(C)c2)cc1C,outcome,[10],inactive
same,outcome,[11],inactive
same,outcome,[12],inactive
same,AC50,[15],76.4 µM (active)
same,outcome,[14],inactive
same,outcome,[2],inactive
same,AC50,[3],42.5 µM (active)
same,AC50,[4],31.9 µM (active)
same,outcome,[5],inactive
same,outcome,[6],inactive
same,outcome,[7],inactive
same,outcome,[8],inactive
same,outcome,[9],inactive
CCCc1ccc(OC)cc1,outcome,[16],inactive
same,outcome,[10],inactive
same,outcome,[11],inactive
same,outcome,[12],inactive
same,outcome,[13],inactive
same,outcome,[14],inactive
CN(C)c1ccc(C(=N)c2ccc(N(C)C)cc2)cc1,outcome,[1],inactive
same,outcome,[10],inactive
same,outcome,[11],inactive
same,outcome,[12],inactive
same,AC50,[13],30.6 µM (active)
same,AC50,[14],28.7 µM (active)
same,outcome,[2],inactive
same,AC50,[3],3.27 µM (active)
same,outcome,[4],inactive
same,outcome,[5],inactive
same,outcome,[7],inactive
same,outcome,[8],inactive
same,outcome,[9],inactive
NC(CO)(CO)CO,outcome,[1],inactive
same,outcome,[11],inactive
same,outcome,[12],inactive
same,outcome,[13],inactive
same,outcome,[14],inactive
NC(=O)N=NC(N)=O,outcome,[10],inactive
same,outcome,[11],inactive
same,AC50,[12],12.1 µM (active)
same,outcome,[17],inactive
same,outcome,[13],inactive
same,outcome,[14],inactive
CCCCCCC1(C)CCC(=O)O1 (stereo not given),outcome,[11],inactive
same,outcome,[12],inactive
same,outcome,[13],inactive
same,outcome,[14],inactive
Cn1c([N+](=O)[O-])cnc1COC(N)=O,outcome,[10],inactive
same,outcome,[11],inactive
same,outcome,[12],inactive
same,outcome,[13],inactive
same,outcome,[14],inactive
O=C(OCC1CCC2OC2C1)C1CCC2OC2C1 (stereo not given),outcome,[11],inactive
same,outcome,[12],inactive
same,outcome,[13],inactive
same,outcome,[14],inactive
CCCCNc1ccc(NCCCC)c2c1C(=O)c1ccccc1C2=O,outcome,[2],inactive
same,outcome,[3],inactive
same,AC50,[4],0.164 µM (active)
same,outcome,[18],inactive
same,outcome,[5],inactive
same,outcome,[6],inactive
same,outcome,[7],inactive
same,outcome,[8],inactive
same,outcome,[9],inactive
C1CN(SSN2CCOCC2)CCO1,outcome,[11],inactive
same,outcome,[12],inactive
same,outcome,[14],inactive
Cc1ccc(N/N=c2\c(=O)cc/c(=N/Nc3ccc(S(=O)(=O)O)cc3)c2=O)c(C)c1,outcome,[10],inactive
same,outcome,[11],inactive
same,outcome,[12],inactive
same,outcome,[13],inactive
same,outcome,[14],inactive
CCCCCCCC/C=C\CCCCCCCC(=O)OCCO,outcome,[10],inactive
same,outcome,[11],inactive
same,outcome,[12],inactive
same,outcome,[13],inactive
same,outcome,[14],inactive
c1c[nH]cn1,outcome,[10],inactive
same,outcome,[11],inactive
same,outcome,[12],inactive
same,outcome,[13],inactive
same,outcome,[14],inactive
c1ccc2c(c1)ccc1cc3c(ccc4ccccc43)cc12,outcome,[11],inactive
same,outcome,[12],inactive
same,outcome,[19],inactive
same,outcome,[17],inactive
C=COCCCC,outcome,[2],inactive
same,outcome,[3],inactive
same,outcome,[4],inactive
same,outcome,[18],inactive
same,outcome,[5],inactive
same,outcome,[6],inactive
same,outcome,[7],inactive
same,outcome,[8],inactive
same,outcome,[9],inactive
O=S(=O)(O)c1ccccc1C=Cc1ccc(-c2ccc(C=Cc3ccccc3S(=O)(=O)O)cc2)cc1,outcome,[10],inactive
same,outcome,[11],inactive
same,outcome,[13],inactive
same,outcome,[14],inactive
CC(C)c1ccc2cc(C(C)C)ccc2c1,outcome,[10],inactive
same,outcome,[11],inactive
same,outcome,[12],inactive
same,outcome,[13],inactive
same,outcome,[14],inactive
